An excerpt weighted towards active compounds, which were near 5.4% of everything screened.
PP1 counter = blocks human PP1-alpha phosphatase, a PP5 counter-screen; purified PP1alpha, OMFP fluorescence; hit rate 0.9% among 320,000; inhibition, % at 6.7 µM;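 active = inhibition above the mean inhibition of all tested compounds plus 3 SD, computed separately for each screening campaign, cut at about 15% in these data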
Target sequence (P62136 whole entry, looked up): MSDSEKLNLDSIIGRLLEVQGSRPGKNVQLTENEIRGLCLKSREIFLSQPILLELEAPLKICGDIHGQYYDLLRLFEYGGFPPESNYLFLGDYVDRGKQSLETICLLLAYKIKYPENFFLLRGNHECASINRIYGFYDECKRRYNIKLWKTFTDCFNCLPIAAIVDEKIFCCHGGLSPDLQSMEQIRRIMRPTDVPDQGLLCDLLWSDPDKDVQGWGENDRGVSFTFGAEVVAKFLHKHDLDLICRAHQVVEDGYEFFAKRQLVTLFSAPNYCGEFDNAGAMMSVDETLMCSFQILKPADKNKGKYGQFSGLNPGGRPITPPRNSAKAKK
Calb FLC = C. albicans growth modulation with fluconazole; C. albicans CaCi-2 (fluconazole-resistant clinical isolate) + fluconazole, Alamar Blue growth, 48 h; growth inhibition, % (test concentration not listed); hit rate 0.57% among 300,000;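 active = growth inhibition above about 58% in most replicates, limit read from the data, passing the limit was not always enough; inconclusive = exactly half the replicates above a set limit; inactive = most replicates below a set limit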;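 note: all wells also contain fluconazole at 8 µg/ml as a sub-toxic cotreatment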
PP5 primary = PP5 (human) phosphatase inhibition; P53041; purified PP5c, OMFP substrate fluorescence; inhibition, % at 6.7 µM; hit rate 0.18% among 320,000; AID 1987;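 active = inhibition above the campaign's mean inhibition across all tested compounds plus 3 SD, cut at about 9.5% in these data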
CSC inhib = blocks cancer stem cells; cancer stem cell-like cells viability, luminescence; hit rate 1.1% among 300,000; inhibition, % at 7.5 µM; in the data active = inhibition above about 75%; inconclusive = no clear call, values can overlap the other calls; tested in HMLE shEcad cells
ALR H2O2 inh = human ALR oxidase inhibition via reduced H2O2 | P55789 | purified ALR, DTT oxidation, H2O2 HRP-luminol luminescence | inhibition, % (test concentration not listed) | hit rate 3.8% among 290,000;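 active = mean replicate inhibition above about 79%, with every replicate also reaching it, limit read from the data; inconclusive = only one of the two criteria met; inactive = mean below limit and not every replicate reaching it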
Target sequence (P55789 whole entry, looked up): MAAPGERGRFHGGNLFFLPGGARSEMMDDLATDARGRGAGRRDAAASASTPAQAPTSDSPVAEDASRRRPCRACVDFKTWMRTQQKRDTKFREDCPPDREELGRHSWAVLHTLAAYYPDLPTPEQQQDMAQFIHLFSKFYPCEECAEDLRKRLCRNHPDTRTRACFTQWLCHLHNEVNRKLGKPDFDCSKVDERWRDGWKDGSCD
PP1 confirm = confirmation of human PP1 phosphatase inhibitors. shares compounds with PP1 counter. purified PP1alpha, OMFP substrate fluorescence. inhibition, % at 6.7 µM. hit rate 52% among 1,900. AID 2358;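 active = mean PP1 inhibition above a set limit taken from the earlier primary screen, cut at about 15% in these data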
PP5 inh counter = counter-screen for PP1 inhibitors: human PP5 phosphatase inhibition; inhibition, % at 6.7 µM; hit rate 4% among 1,900; AID 2360; purified PP5c, OMFP fluorescence; shares compounds with PP1 counter;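 active = mean PP5 inhibition over triplicate wells above about 9.5% taken from the earlier PP1 screen, limit read from the data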
Of the large screens only hits and unclear results are named; the others gave an inactive call (follow-up assays come after a bar, where shown).

CCCCOc1ccc(C(=O)Oc2ccc(C)nc2)cc1	Calb FLC inconclusive (no result: CSC inhib)
O=C(CN1C(=O)/C(=C/c2ccccc2)SC1=S)Nc1ncc(Cc2ccccc2)s1	PP1 counter 22 | PP1 confirm 20 | PP5 inh counter inactive
Cc1cc2c(s1)c1cnn(CC(=O)NCCc3ccccc3)c(=O)c1n2C	PP1 counter 19.7 | PP1 confirm inactive | PP5 inh counter inactive
CN(C)c1ccc(NC(=O)C(=O)C2C(=O)Nc3ccccc32)cc1 (stereo not drawn)	PP1 counter 21 | PP1 confirm inactive | PP5 inh counter inactive
CC(=O)Oc1ccccc1-c1nc(/C=C/c2ccccc2)no1	none (no result: PP1 counter, PP5 primary, CSC inhib)
N#Cc1c(SCC(=O)Nc2nc3ccccc3s2)sc2c(O)cc(=O)[nH]c12	PP1 counter 19, ALR H2O2 inh 99 (no result: Calb FLC) | PP1 confirm inactive | PP5 inh counter inactive
O=C(NCCN1CCOCC1)c1cc(-c2ccc(Br)cc2)on1	none
COc1ccc(N2CCN(C(=O)c3cc4c(s3)CCCCC4)CC2)cc1	none (no result: Calb FLC, CSC inhib, ALR H2O2 inh)
Cn1c(=O)c(C(=O)CN2CCc3ccccc32)c(N)n(Cc2ccccc2)c1=O	PP1 counter 21.6 | PP1 confirm inactive | PP5 inh counter inactive
CCCCn1c(/C=N/Nc2nc3ccccc3[nH]2)nc2ccccc21	PP1 counter 20.6 (no result: CSC inhib) | PP1 confirm inactive | PP5 inh counter inactive
O=C(N/C(=C\c1ccc([N+](=O)[O-])cc1)C(=O)N1CCCCC1)c1ccccc1	none
CCCCn1c(SCC(=O)Nc2sc3c(c2C(N)=O)CCC3)nnc1-c1ccccc1	none
COc1ccc(-c2cc(C(=O)NCCN3CCOCC3)no2)cc1OC	PP1 counter 32 | PP1 confirm inactive | PP5 inh counter inactive
CC(=O)Nc1cccc(NC(=O)CSc2ncc(C(=O)Nc3ccc(F)cc3)c(=O)n2C)c1	PP1 counter 34, ALR H2O2 inh 99 | PP1 confirm inactive | PP5 inh counter inactive
Cc1cccc(N2CCN(C(=O)c3ccc(N4CCCC4=O)cc3)CC2C)c1 (stereo not drawn)	none (no result: CSC inhib)
Fc1ccccc1-c1ccc(/C=N/Nc2nc3ccccc3[nH]2)o1	PP1 counter 17.8 (no result: Calb FLC) | PP1 confirm 17.8 | PP5 inh counter inactive
COc1cccc(CNc2ccc3c(c2)ncn3C)c1OC	ALR H2O2 inh inconclusive (no result: PP1 counter, PP5 primary)
CCCCCCCCCCCCCCCC[N+](C)(C)CCN(Cc1ccc(OC)cc1)c1ncccn1	PP1 counter 69.5, PP5 primary 10.9, CSC inhib 117.4 (no result: Calb FLC) | PP1 confirm 34.8 | PP5 inh counter inactive
CC1(CCBr)C(=O)N(c2ccccc2)c2ccccc21 (stereo not drawn)	none (no result: ALR H2O2 inh)
Cc1nn(-c2ccccc2)c(Cl)c1/C=N/Nc1ccc(S(=O)(=O)Nc2ccccc2C(=O)O)cc1[N+](=O)[O-]	PP1 counter 19.9, CSC inhib 96.4 | PP1 confirm inactive | PP5 inh counter inactive
Cc1ccc(C)c(-c2nnc(NC(=O)COc3ccccc3)o2)c1	PP1 counter 22, Calb FLC inconclusive (no result: CSC inhib, ALR H2O2 inh) | PP1 confirm 21 | PP5 inh counter inactive
O=C(O)c1c[nH]c2ccc(S(=O)(=O)N3CCN(c4ccc(F)cc4)CC3)cc2c1=O	PP1 counter 44 | PP1 confirm 32 | PP5 inh counter inactive
Cn1nccc1NC(=O)Nc1cccc([N+](=O)[O-])c1	none
COc1ccc(Cc2c(O)nc(SCC(=O)N3CCCCCC3)[nH]c2=O)cc1	none
O=C(Cc1csc(NC(=O)Nc2ccc(Cl)cc2)n1)NC1CCCC1	PP1 counter 24 | PP1 confirm 19 | PP5 inh counter inactive
CC(C)c1ccccc1NC(=O)CC1(CC(=O)O)CCCC1	none
COc1ccc2cc(OCC(=O)NNC(=O)Nc3ccc(C(C)=O)cc3)ccc2c1	PP1 counter 43.4 (no result: CSC inhib) | PP1 confirm 40.5 | PP5 inh counter inactive
CC(CCc1ccccc1)NC(=O)CN1CCN(Cc2ccccc2)C1=O (stereo not drawn)	none
CCn1c(=O)cc(SCC(=O)N2CCN(C3CCCCC3)CC2)c2ccccc21	PP1 counter 30 (no result: CSC inhib) | PP1 confirm inactive | PP5 inh counter inactive
CCOC(=O)c1sc(-n2[nH]c(C)cc2=O)nc1C	PP1 counter 19 | PP1 confirm inactive | PP5 inh counter inactive
CCCCN(C)C(=O)c1nc2ccccn2c1CN1CCN(c2cnccn2)CC1	PP1 counter 19.2 | PP1 confirm inactive | PP5 inh counter inactive
COc1ccc(CCn2nc(C)c([N+](=O)[O-])c2C)cc1	none
O=C(N/N=C/c1ccncc1)c1cccc(S(=O)(=O)Nc2ccc(Cl)cc2)c1	PP1 counter 21 | PP1 confirm inactive | PP5 inh counter inactive
CCC(=O)c1ccc(N2CCN(C(=O)COc3ccccc3F)CC2)c(F)c1	none
COc1ccc(NC(=O)NNC(=O)COc2ccc3cc(Br)ccc3c2)cc1OC	PP1 counter 25.4 | PP1 confirm 24.6 | PP5 inh counter inactive
O=C(Nc1ccc(NC(=O)c2sc3ccccc3c2Cl)cc1Cl)c1ccco1	PP1 counter 20 | PP1 confirm 28 | PP5 inh counter inactive
CCN1/C(=C/C(C)=O)Sc2ccc(OC)cc21	none (no result: ALR H2O2 inh)
CCc1nnc2n1N=C(c1ccc(-c3cc(Cl)ccc3Cl)o1)CS2	PP1 counter 23 (no result: ALR H2O2 inh) | PP1 confirm inactive | PP5 inh counter inactive
O=C1CC2(CCN(C(=O)c3ccccc3[N+](=O)[O-])CC2)Oc2ccccc21	none
O=C(Cc1ccc(Br)cc1)NNC(=O)Nc1ccc(Cl)cc1	none
CCOC(=O)Nc1ccc2c(c1)N(C(=O)CCN1CCN(C)CC1)c1ccccc1S2	none
O=C(Nc1ccccn1)c1cc2cc([N+](=O)[O-])ccc2s1	PP1 counter 21 (no result: ALR H2O2 inh) | PP1 confirm 18 | PP5 inh counter inactive
CC(C)(C)c1ccc(C(=O)OC/C(O)=C(\C#N)c2nc3ccccc3s2)cc1	none
O=C(N/N=C/c1cc([N+](=O)[O-])ccc1O)c1cccc2cc[nH]c12	PP1 counter 29, CSC inhib 88 (no result: ALR H2O2 inh) | PP1 confirm 20 | PP5 inh counter inactive
COc1ccc(NC(C)=O)cc1NC(=O)CSc1nnc(-c2ccncc2)n1C	none
CCCOc1ccc(/C(O)=C2\C(=O)C(=O)N(c3ccccn3)C2c2ccccc2F)cc1C (stereo not drawn)	PP1 counter 24 | PP1 confirm 26 | PP5 inh counter inactive
CNC(=O)C12CCC(C)(c3nc4cc(C)c(C)cc4nc31)C2(C)C (stereo not drawn)	none
Cn1cnnc1SCC(=O)Nc1ccc(OCc2ccccc2)cc1	PP1 counter 24 (no result: ALR H2O2 inh) | PP1 confirm inactive | PP5 inh counter inactive
COc1ccc(C(=O)c2sc3nc(-c4ccccc4)ccc3c2N)cc1OC	PP1 counter 19.7 | PP1 confirm inactive | PP5 inh counter inactive
COc1ccc(OC)c(-c2csc3nnc(SCC(=O)Nc4ccc(NC(C)=O)cc4)n23)c1	none
Cc1nc2[nH]c(=O)c3c(n2n1)NC1=C(C(=O)CC(C)(C)C1)C3c1ccccc1 (stereo not drawn)	none

Bioassay records: PubChem, several laboratories
